{"source": "PubChem BioAssay", "data": [{"molecular_target": "Calmodulin-1 (Homo sapiens) (UniProt P0DP23)", "assay": "small molecules binding Ca-loaded calmodulin-1 – biochemical, small-molecule microarray, Cy5-labelled CALM1, plus calcium, artefact control for SMM control-protein annotation, profiling panel (AID 1112);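 note: score merges spot fluorescence with signal to noise from triplicate slides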", "settings": "Cy5-CALM1 binding fluorescence, higher = more signal", "values": [{"smiles": "CC(C)[Si]1(C(C)C)OCc2cc(C3CC3)nc(-c3ccc(Oc4ccccc4)cc3)c21", "composite z-score": 0.631}, {"smiles": "O=C1NC(=O)C2C1C=CC(C(O)c1ccco1)N2Nc1ccc(Cl)cc1Cl", "note": "(stereo unspecified)", "composite z-score": 0.381}, {"smiles": "Cc1ccc(N2C(=O)c3ccccc3[C@@H](C(=O)NCCCN(C)C)[C@@H]2c2ccc(CO)cc2)nc1", "composite z-score": -0.382}, {"smiles": "CCCCCCc1nc(Cc2cc(OC)c(OC)c(OC)c2)cc2c1[Si](C(C)C)(C(C)C)OC2", "composite z-score": -0.302}, {"smiles": "CCOC(=O)C1=C[C@@H](C(C)(C)C)N(S(=O)(=O)c2ccc(C)cc2)[C@H]1c1cccc2ccccc12", "composite z-score": 0.423}, {"smiles": "COc1cc2c(cc1O)C(c1cccs1)N(Cc1cc3c(cc1Br)OCO3)CC2", "note": "(stereo unspecified)", "composite z-score": 0.602}, {"smiles": "C=CCNC(=O)[C@@H]1[C@H]2C(=O)O[C@H](c3ccccc3)[C@H](c3ccccc3)N2[C@H](c2ccccc2OCCO)[C@@]12C(=O)Nc1ccc(C#CCC(C(=O)OC)C(=O)OC)cc12", "composite z-score": -0.147}, {"smiles": "C=CCN1C(=O)[C@]2(CCS(=O)(=O)c3ccccc3)N=C(c3ccc(OCCCO)cc3)O[C@@H]2c2ccccc21", "composite z-score": -0.493}, {"smiles": "CC(c1ccccc1)C(O)C1C=CC2C(=O)N(C)C(=O)C2N1Nc1ccccc1", "note": "(stereo unspecified)", "composite z-score": 0.735}, {"smiles": "N#Cc1ccc(NN2C(C(O)c3ccc(Br)cc3)C=CC3C(=O)N(c4ccccc4)C(=O)C32)cc1", "note": "(stereo unspecified)", "composite z-score": 0.141}, {"smiles": "COc1ccc([Si](C)(C)[C@@H]2[C@@H](CCO)O[C@]3(C(=O)N(Cc4cccc(NC(=O)[C@H](C)O)c4)c4ccccc43)[C@H]2C)cc1", "composite z-score": -0.204}, {"smiles": "CCCCC(CC)C(O)C1C=CC2C(=O)N(C)C(=O)C2N1Nc1ccccc1", "note": "(stereo unspecified)", "composite z-score": 0.583}, {"smiles": "COCCOC(=O)N1C(=O)[C@@]2(c3cc(C#CCCO)ccc31)[C@H](c1ccc(OCCO)cc1)N1[C@H](c3ccccc3)[C@H](c3ccccc3)OC(=O)[C@H]1[C@@H]2C(=O)Nc1nc2ccccc2s1", "composite z-score": 0.682}, {"smiles": "[N-]=[N+]=NCc1ccccc1[C@@H]1OC(c2ccc(OCCCO)cc2)=N[C@]1(CCS(=O)(=O)c1ccccc1)C(=O)O", "composite z-score": 0.0892}, {"smiles": "O=C1C[C@]2(c3ccc([N+](=O)[O-])cc3)C(=O)N(C3CC3)c3cc(CO)ccc3[C@H]2N1CC12CC3CC(CC(C3)C1)C2", "composite z-score": -0.87}, {"smiles": "CCCC[C@@H]1C[C@H]1[C@@H](NC(=O)c1cccs1)c1ccccc1C(F)(F)F", "composite z-score": 0.763}, {"smiles": "O=C(Cc1ccccc1)[C@H]1C2C=CCCC(c3ccccc3)=C2CN1Cc1ccccc1", "note": "(stereo partly specified)", "composite z-score": -0.354}, {"smiles": "COC(=O)[C@]1(CCS(=O)(=O)c2ccccc2)N=C(c2ccc(OCCCO)cc2)O[C@@H]1c1ccccc1N=[N+]=[N-]", "composite z-score": 0.785}, {"smiles": "COCCOC(=O)N1C(=O)[C@@]2(c3cc(C#CC4=CCCCC4)ccc31)[C@H](c1ccccc1OCCO)N1[C@H](c3ccccc3)[C@H](c3ccccc3)OC(=O)[C@H]1[C@@H]2C(=O)N1CCN(c2ncccn2)CC1", "composite z-score": 0.466}, {"smiles": "CN(C)C(=O)[C@@]1(Cc2ccccc2)N=C(c2ccc(OCCCO)cc2)O[C@H]1c1ccccc1", "composite z-score": 0.972}, {"smiles": "COc1ccc(C#Cc2ccc3c(c2)[C@]2(C(=O)N3)[C@H](C(=O)O)[C@H]3C(=O)O[C@H](c4ccccc4)[C@H](c4ccccc4)N3[C@@H]2c2ccc(O)cc2)cc1", "composite z-score": 1.2}, {"smiles": "CCCCC[C@H]1OC[C@@]23C=C(Br)[C@@H](CC12)[C@@]1(CO1)C3=O", "note": "(stereo partly specified)", "composite z-score": -1.31}, {"smiles": "CC1CC/C=C\\[C@H]2OC34C=CCN(c5ccc(Cl)cc5)C(=O)[C@H]3N(C(C)CO)C(=O)[C@]4(C)C2C(=O)O1", "note": "(stereo partly specified)", "composite z-score": -0.141}, {"smiles": "COc1cc2c(cc1O)C(C1CC1)N(Cc1cccc(OC(F)(F)F)c1)CC2", "note": "(stereo unspecified)", "composite z-score": -0.453}, {"smiles": "COc1cc(C(O)C2C=CC3C(=O)N(C)C(=O)C3N2Nc2ccccc2)cc(OC)c1OC", "note": "(stereo unspecified)", "composite z-score": 0.661}, {"smiles": "[N-]=[N+]=NCc1ccccc1[C@H]1OC(c2ccc(OCCCO)cc2)=N[C@@]1(Cc1ccccc1N=[N+]=[N-])C(=O)NCC(O)CO", "note": "(stereo partly specified)", "composite z-score": 0.734}, {"smiles": "COC(=O)[C@@]1(Cc2ccc(OC)cc2)[C@H]2c3cc(C(=O)N(C)C)n(Cc4ccc(OC(F)(F)F)cc4)c3C[C@H]2CN1C(=O)c1ccccc1", "composite z-score": 0.267}, {"smiles": "C=C(/C(=C/C[C@H](OC(C)=O)c1ccc(CO)o1)c1cnc2ccccc2c1)C(C)C", "composite z-score": -0.24}, {"smiles": "Cc1ccc(S[C@]2(C(=O)NCc3ccccc3)CC(=O)N(C3CCCCC3)[C@@H]2c2ccc(CO)cc2I)cc1", "composite z-score": -0.267}, {"smiles": "COc1ccc([Si](C)(C)[C@@H]2[C@@H](CC(=O)N3Cc4ccccc4C[C@H]3CO)O[C@]3(C(=O)N(Cc4ccc(N5C(=O)c6cccc7cccc5c67)cc4)c4ccccc43)[C@H]2C)cc1", "composite z-score": -0.512}, {"smiles": "CCOC(=O)C[C@H]1[C@H](OC(=O)c2ccccc2-c2ccccc2)[C@@H](NC(=O)c2ccc3ccccc3n2)c2cc(OCCCO)ccc2N1C(=O)Cc1ccc(OC)cc1", "composite z-score": -0.224}, {"smiles": "CCOc1cc(C(O)C2C=CC3C(=O)NC(=O)C3N2Nc2ccc(Cl)cc2Cl)ccc1O", "note": "(stereo unspecified)", "composite z-score": -0.0008}, {"smiles": "Cc1ccc(NN2C(C(O)c3c(F)cccc3Cl)C=CC3C(=O)N(C4CCCCC4)C(=O)C32)cc1", "note": "(stereo unspecified)", "composite z-score": 1.14}, {"smiles": "CCOC(=O)C[C@H]1[C@H](OC(=O)c2ccc(-c3ccccc3)cc2)[C@@H](NC(=O)CC(C)C)c2cc(OCCCO)ccc2N1C(=O)c1ccc2ccccc2n1", "composite z-score": -0.631}, {"smiles": "COC(=O)[C@@]1(Cc2ccccc2)[C@H]2c3cc(C(=O)N4CCCC4)n(CCc4ccccn4)c3C[C@H]2CN1C(=O)c1ccccc1", "composite z-score": 0.842}, {"smiles": "Cc1ccc(S[C@]2(C(=O)NC(C)C)CC(=O)N(Cc3cc(C(F)(F)F)cc(C(F)(F)F)c3)[C@@H]2c2ccc(CO)cc2)cc1", "composite z-score": 0.0262}]}]}
